Assay results from PubChem BioAssay (NCATS).
Records with an inconclusive call do not appear. Where a call stands in place of a potency, no number is given. Values without a mark were called inactive. Active and inactive are the calls of the source. The call rests on the fitted dose curve; in most records, active means well fitted inhibition curve with a large enough effect; inconclusive means small, poorly fitted or top-dose-only effect; inactive means flat fitted curve, though single readings scatter.

Assays:
[1] = system: HEK293; experiment: Cytotoxic Profiling of Annotated Libraries Using Quantitative High-Throughput Screening (AID 1296008); conditions: Five cell lines viability, CellTiter-Glo ATP luminescence, 48-72 h; max response: active compounds read low; further: potency means the concentration at half of the fitted maximal effect
How it was run: (§1)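 Cytotoxicity was measured as CellTiter-Glo ATP luminescence, read after 10 min at room temperature. Compound treatment of the cells lasted 48 or 72 hr at 37 degrees Celsius in a qHTS format.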

[2] = system: HaCat; experiment: as above; conditions: Five cell lines viability, CellTiter-Glo ATP luminescence, 48-72 h; max response: active compounds read low
How it was run: as §1

[3] = system: KB-3-1; experiment: as above; conditions: Five cell lines viability, CellTiter-Glo ATP luminescence, 48-72 h; max response: active compounds read low
How it was run: as §1

[4] = system: HACAT; experiment: qHTS assay to identify novel small-molecules to repurpose for Merkel cell carcinoma treatment (AID 1296009); conditions: MCC and control cell lines, CellTiter-Glo viability, 72 h; series mostly up to 44.8 µM
How it was run: (§2)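 Cell viability, measured as CellTiter-Glo luminescence, was normalized between DMSO and no-cell wells. The cells had been exposed to 8- or 11-point compound dilutions for 72 hr at 37 degree celsius.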

[5] = system: NIH3T3; experiment: Cytotoxic Profiling of Annotated Libraries Using Quantitative High-Throughput Screening (AID 1296008); conditions: Five cell lines viability, CellTiter-Glo ATP luminescence, 48-72 h; max response: active compounds read low; further: potency means the concentration at half of the fitted maximal effect
How it was run: as §1

[6] = system: HEK293T; experiment: qHTS assay to identify novel small-molecules to repurpose for Merkel cell carcinoma treatment (AID 1296009); conditions: MCC and control cell lines, CellTiter-Glo viability, 72 h; at 44.8 µM (top of the series) unless noted
How it was run: as §2
Further: nearly all actives have a fitted effect of over 60% in size.

Structure (SMILES): CNC(=O)c1cc(Oc2ccc3nc(N[C@@H]4CCCC[C@H]4O)sc3c2)ccn1
- Potency [1]: 16.4 µM (active)
- outcome [2]: inactive
- max response [3]: -18.3%
- Potency [4]: inactive

Structure (SMILES): CC1=CC(=O)CC(C)(C)[C@H]1/C=C/C(CO)O[C@@H]1O[C@H](CO)[C@@H](O)[C@H](O)[C@H]1O (stereo partly drawn)
- max response [1]: -4.12%
- outcome [2]: inactive
- outcome [3]: inactive
- max response [5]: -2.41%
- Potency [4]: inactive

Structure (SMILES): CCOCc1cc(OC)c(-c2ccc(C[C@H](NC(=O)c3c(F)cccc3F)C(=O)O)cc2)c(OC)c1
- max response [1]: -1.31%
- outcome [2]: inactive
- outcome [3]: inactive
- Potency [4]: inactive

Structure (SMILES): COc1cc(O)c2c(c1)C1=C[C@H](O)[C@@H](O)C[C@]1(C)OC2=O
- outcome [1]: inactive
- max response [2]: -2.92%
- max response [3]: 9.7%
- outcome [5]: inactive
- outcome [6]: inactive

Structure (SMILES): C=CC(C)(C)c1[nH]c2cc3c(cc2c1CC1NC(=O)C2=CCCN2C1=O)C=CC(C)(C)O3 (stereo not drawn)
- max response [1]: -27.4%
- outcome [2]: inactive
- outcome [3]: inactive
- max response [5]: -5.01%
- Potency [4]: inactive
